# Sampled rows, rich in hits. Any-hit rate of the full collection: about 2.9%.
# Nrf2 inh: inhibitors of Nrf2 signaling. A549 ARE-Fluc reporter, luciferase luminescence, 18-24 h. Potency, µM (titrated, usually from 46 µM), for inactives: at the top dose activity change, negative = inhibition, most hits filed as inhibitors. 2.1% of 360,000 active. AID 504444; further: on the % scale 0 is the no-effect control and ±100 the full control effect; nearly all actives have a fitted effect of over 60% in size
#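 Quantitative HTS in A549 cells stably bearing an antioxidant response element-firefly luciferase construct. Inhibition of Nrf2-driven transcription was scored by luminescence after 18-24 h of compound exposure at 37 °C.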
# Nrf2 activator: activators of Nrf2 (ARE) signaling; Potency, µM (highest dose often 46.1 µM), for the others: at the top dose activation, actives largely listed as activators; AID 624171; 0.31% of 410,000 active; AREc32 ARE-luciferase reporter (MCF7-derived line), luminescence, 24 h; further: % of control where 0% means no effect; nearly all actives have a fitted effect of over 65% in size
#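 For detection, Steady-Glo was added and plates sat 30 min at RT; before that, AREc32_Fluc cells grown overnight in OPTI-MEM/5% FBS had been treated with 23 nL compound for 24 hr at 37 deg C.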
# ATXN2 expr inh: inhibitors of ATXN2 expression. 0.72% of 360,000 active. HEK-293 ATXN2-luciferase reporter, luminescence, 24 h. AID 1745845. Potency, µM (doses to about 57 µM), for the others: at the highest dose activity change, negative = inhibition, actives largely listed as inhibitors; further: on the % scale 0 is the no-effect control and ±100 the full control effect; nearly all actives have a fitted effect of over 55% in size
#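 ATXN2-luciferase reporter cells (luciferase flanked by upstream and downstream ATXN2 gene portions) were treated 24 h at 37 °C with compounds at up to 57 uM. SteadyGlo luminescence gave expression; GF-AFC fluorescence gave viability.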
# A549 tox: counter-screen for Nrf2 inhibitors: cytotoxicity in A549 cells | A549 ARE-Fluc cells, CellTiter-Fluor viability, 18-24 h | Potency, µM (series often up to 46 µM), without a hit: at the top dose activity change, negative = cytotoxicity, usual class: inhibitors | 0.16% of 390,000 active | AID 504648; further: on the % scale 0 is the no-effect control and ±100 the full control effect
#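 A549 ARE-Fluc cells in 5% FBS OPTI-MEM, 5000 cells/well, rested 2 h then exposed to compounds in concentration-response for 18-24 h at 37 °C. Viability by CellTiter-Fluor fluorescence (Ex 405/Em 525) after 30 min; luciferase luminescence (BugLite, 15 min, RT) read afterwards.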
# ATXN viability: reduces viability in counter-screen for ATXN expression inhibitors. 0.49% of 400,000 active. S2 cells (HEK-293 line with an ATXN2-luciferase reporter) viability, CellTiter-Fluor protease fluorescence, 24 h. Potency, µM (top dose mostly 56.7 µM), most hits filed as cytotoxic; further: nearly all actives have a fitted effect of over 40% in size
# * = called active by the depositor; i = inactive; ? = inconclusive; . = no result given; [ ] = another dose, or the depositor's remark. The call rests on the fitted dose curve; in most records, active means well fitted curve in the direction sought with a large enough effect; inconclusive means small, poorly fitted or top-dose-only effect, or another doubt; inactive means no such curve, though single readings can be large; an effect the other way counts as inactive or inconclusive. Potency means the concentration at half of the fitted maximal effect.
SMILES,Nrf2 inh,Nrf2 activator,ATXN2 expr inh,A549 tox,ATXN viability
Cc1ccc2onc(CNC(=O)Nc3cc(F)ccc3F)c2c1,?,6%,-5%,11%,i
COc1c(Cl)cc(C(=O)Nc2cc(-c3nc4ccccc4[nH]3)ccc2C)cc1Cl,?,4%,?,-19%,10µM*
CCOc1ccc(-n2c(=O)c3c(C)c(C)sc3n(CC(=O)C(C)(C)C)c2=O)cc1,-3%,0%,16%,-17%,i
CC1=C/C(=N\N=C2\NC(=O)C(CC(=O)Nc3ccccc3F)S2)CC(C)(C)C1 (stereo unspecified),?,3%,-8%[11.3 µM],-13%,i
Cc1cc(OCC(=O)Nc2ccc(Br)cc2)cc2c1C(=O)CC(C)(C)O2,-7%,5%,13µM*,3%,i
CCCc1c(-c2cccc(Cl)c2)ncn1CCc1ccccc1OC,.,0%,?,.,22µM*
Cc1ccc2nc(-c3ccc(Cl)c(NC(=O)c4ccc(Br)o4)c3)oc2c1,?,4%,62%,11%,i
Cc1[nH]c2ccccc2c1SCCNC(=O)c1ccc(Br)o1,23µM*,4%,-11%,?,i
Nc1ccn([C@@H]2O[C@H](CO)[C@@H](O)[C@H]2O)c(=O)n1,-16%,-1%,?,2%,i
CCCc1c(C(=O)Nc2cc(C(C)(C)C)on2)cnn1-c1ccccc1,6.5µM*,0%,.,0%,i
CCCCN(C(=O)CCC(=O)Nc1cc(C)on1)C(C(=O)NC(C)(C)CC)c1cccc(OC)c1OC (stereo unspecified),?,0%,-26%,-13%,?
CCc1nnc(NC(=O)C2CCCN2C(=O)Nc2ccccc2OC)s1 (stereo unspecified),-28%,-1%,1%,7%,i
Cn1nc(C(=O)Oc2cc(=O)n(C)c3ccccc23)c2ccccc2c1=O,8%,0%,.,2%,0.22µM*
C[n+]1c2n(c3ccccc31)N=C(c1ccc(Br)cc1)CS2,?,?,?,-14%,?
CCN(C(=O)C1CCN(c2nc(-c3ccc(OC)cc3)no2)CC1)c1ccc(OC)cc1,13µM*,1%,-26%,-9%,?
Cc1ncc(CO)c(/C=N/NC(=O)c2ccc(O)cc2)c1O,-14%,0%[9.22 µM],-4%,12%,i
CC(OC(=O)c1ccc(S(C)(=O)=O)c([N+](=O)[O-])c1)C(=O)NC1C2CC3CC(C2)CC1C3 (stereo unspecified),.,-3%,?,.,3.2µM*
CC1=CC(=O)C(C(C)C)=C/C1=N/OS(=O)(=O)c1ccccc1,?,?,.,?,3.2µM*
COc1cc2nc(CN3CCN(S(=O)(=O)c4ccc(C)c(C)c4)CC3)[nH]c(=O)c2cc1OC,?,0%,3%,1%,.
N#Cc1ccccc1NC(=S)NC(=O)c1cccnc1,7%,4%,-8%,-5%,?
O=[N+]([O-])c1ccc(O)c(/C=N/Nc2nc3ccccc3[nH]2)c1,?,-1%,?,-26%,?
O=C(O)Cc1ccc(NS(=O)(=O)c2ccccc2Cl)cc1,-11%,0%,-21%,7%,i
C[C@H](CO)N1C[C@H](C)[C@@H](CN(C)CC2CCCCC2)Oc2c(NC(=O)Cc3ccccc3)cccc2C1=O,23µM*,-2%,?,-16%,32µM*
COc1ccc(CC(O)CO)cc1OCc1ccccc1 (stereo unspecified),.,-1%,.,.,i
COc1ccc(N=Nc2nc(-c3ccccc3)c(-c3ccccc3)[nH]2)cc1,-20%,6%,-5%,?,?
SMILES,Nrf2 inh,Nrf2 activator,ATXN2 expr inh,A549 tox,ATXN viability
CCOC(=O)/C(=N\Nc1ccc(Cl)cc1)c1csc(Nc2ccccc2)n1,16µM*,4%,2%,?,?
O=C(Nc1ccccc1)c1cccc(S(=O)(=O)NCc2ccco2)c1,16µM*,15%,-4%,?,i
CCn1c(C(=O)N2CCC(C(=O)N3CCN(c4cccc(C)c4C)CC3)CC2)cc2sccc21,21µM*,-2%,.,-20%,.
COc1ccc2cc(/C=C3\SC(=S)NC3=O)c(N3CCOCC3)nc2c1,21µM*,2%,-10%,18µM*,?
COc1cc2c(cc1NC(=O)c1ccccc1F)CCCC2,?,3.2µM*,84%,5%,i
Cc1cccc(CS(=O)(=O)c2nnc([C@H](Cc3ccccc3)NC(=O)OC(C)(C)C)o2)c1,.,?,7.9µM*,-1%,8.9µM*
O=C(CCNS(=O)(=O)c1ccc2[nH]c(=O)oc2c1)NCc1ccccc1,9%,0%,-4%,6%,i
O=C1C(N2CCOCC2)=C(n2nnc3ccccc32)C(=O)c2ccccc21,23µM*,-2%,22µM*,23µM*,20µM*
S=C(NCC1CCCO1)Nc1ccc(Nc2ccccc2)cc1 (stereo unspecified),15µM*,3%,-17%,-22%,i
O=C(NNC(=O)C12CC3CC(CC(C3)C1)C2)c1ccccn1,21µM*,?,?,?,?
CC(=O)c1cccc(NS(=O)(=O)c2ccc3[nH]c4c(c3c2)CCCCC4)c1,16µM*,-3%,?,-18%,?
Nc1c(C(=O)NCCN2CCOCC2)c2nc3ccccc3nc2n1CCc1ccccc1,15µM*,3%,?,-7%,.
Cc1ccccc1NC(=O)C(=O)NNC(=O)COc1ccc2ccccc2c1,-4%,0%,-14%,1%,i
COc1ccccc1C(=O)Nc1ccc(S(=O)(=O)N2CCCCC2c2cccnc2)cc1 (stereo unspecified),16µM*,1%,?,-20%,?
O=C(CSCc1ccc(Cl)cc1)Nc1ccccc1O,5%,?,-5%,0%,i
CCC(c1nnnn1CCc1ccccc1)N(Cc1ccco1)Cc1cc2c(C)ccc(C)c2[nH]c1=O (stereo unspecified),18µM*,4%,?,?,i
COC(=O)c1ccsc1NC(=O)CCS(=O)(=O)c1ccccc1,-15%,13µM*,1%,-3%,i
CCOCN(C(=O)Cn1cnc2cc(C)c(C)cc21)c1c(C)cccc1CC,2%,1%,-19%,-11%,28µM*
O=C(CSc1nc(=O)n(Cc2ccccn2)c2c1CCC2)Nc1ccccc1,26µM*,3%,.,1%,.
CC(C)(CNC(=O)c1ccc(S(=O)(=O)Nc2ccccc2F)cc1)N1CCOCC1,?,2%,10%,2%,i
CCn1c(Cc2ccc(OC)cc2)nc2ccccc21,?,3%,-5%,5%,i
O=C(Cc1ccccc1[N+](=O)[O-])Nc1cccc(S(=O)(=O)NC2=NCCCCC2)c1,?,0%,-2%,11%,i
CCn1c(SCC(=O)Nc2cccc(OC)c2)nnc1-c1ccc(Cl)cc1,26µM*,0%,-25%,-12%,i
COc1ccc2cccc(CCNC(C)=O)c2c1,.,.,7%,.,i

# Bioassay records deposited in PubChem BioAssay by National Center for Advancing Translational Sciences (NCATS).
